Test systems include NCI-H226 lung; NCI-H322M lung; HOP-62 NSCLC; NCI-H460 lung; HOP-92 NSCLC; NCI-H522 lung; A549/ATCC NSCLC; 786-0 renal; COLO 205 colon; DU-145 prostate.
Common to all, as to test: NCI-60 one-dose screen, 48 h (100 = growth as untreated, 0 = no growth, -100 = all killed)
Holding throughout (details): 10 µM unless noted

Each structure is given as a SMILES string. About 83,000 compounds went through this panel and 20% of them were active in at least one assay; those are over-represented in the sample as a whole.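 In brief: 96-well plates, 48 h treatment, single concentration, percent growth endpoint.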 Values without a mark were called inactive. Active and inactive are the calls of the source. How the source made its calls: active means growth percent below 10; inactive means the rest.

Turning to `COc1ccc(-c2cc(C(=O)N=Nc3c(O)[nH]c4ccccc34)c3ccccc3n2)cc1OC`, the growth with NCI-H226 lung was 86.2%; with NCI-H322M lung it was 89.7%; with HOP-62 NSCLC it was 93.2%; in the assay on NCI-H460 lung, 99%; with HOP-92 NSCLC, 89.5%; in the assay with NCI-H522 lung, 90.2%. For the same molecule, the growth in the assay with A549/ATCC NSCLC was 95.7%; in the assay on 786-0 renal, 104%; in the assay with COLO 205 colon, 98.3%; with DU-145 prostate, 104%.

For `OC1CCN(CCCOc2c3ccccc3nc3c2oc2ccc(Cl)cc23)CC1`, the growth was 11.1% in the assay with NCI-H226 lung; -1.27% (active) with NCI-H322M lung; 27% in the assay on HOP-62 NSCLC; 4.79% (active) in the assay on NCI-H460 lung; 14% in the assay with HOP-92 NSCLC; -51.4% (active) in the assay on NCI-H522 lung. Besides, the growth in the assay with A549/ATCC NSCLC was 1.98% (active); with 786-0 renal, 11.7%; in the assay with COLO 205 colon, -13.1% (active); in the assay on DU-145 prostate, 5.05% (active).

With `Clc1ccc(-c2cn3cc(Cc4ccc(Cl)c(Cl)c4)sc3n2)cc1`, the growth with NCI-H226 lung was 85.7%; with NCI-H322M lung, 70.5%; in the assay on HOP-62 NSCLC, 70.4%; in the assay with NCI-H460 lung, 22.5%; in the assay with HOP-92 NSCLC, 81.8%; in the assay on NCI-H522 lung it was 76%. Also, the growth was 61.3% in the assay on A549/ATCC NSCLC, 84% in the assay with 786-0 renal, 42.7% with COLO 205 colon and 69.6% in the assay on DU-145 prostate.

As for `CCOC(=O)c1sc(NCC(=O)Nc2cccc([N+](=O)[O-])c2)c(C(=O)OCC)c1C`, the growth is -33.7% (active) in the assay on NCI-H226 lung; -8.8% (active) in the assay with NCI-H322M lung; -12.9% (active) in the assay on HOP-62 NSCLC; 2.96% (active) in the assay on NCI-H460 lung; -19.5% (active) in the assay on HOP-92 NSCLC; -41.5% (active) in the assay with NCI-H522 lung. The growth was -38.1% (active) in the assay on A549/ATCC NSCLC, -12.4% (active) with 786-0 renal, -33.4% (active) in the assay with COLO 205 colon and -6.75% (active) in the assay with DU-145 prostate.

For `CCCCCCNC(=O)Oc1ccc(/C(=C(/C)c2ccccc2)c2ccc(OCCN3CCCCCC3)cc2)cc1`, the growth with NCI-H226 lung was 76.7%; with NCI-H322M lung, 87.5%; in the assay on HOP-62 NSCLC, 78.6%; in the assay with NCI-H460 lung, 6.58% (active); with HOP-92 NSCLC, 12.5%; in the assay on NCI-H522 lung, 85%. For the same molecule, the growth in the assay with A549/ATCC NSCLC is 63.1%; in the assay with 786-0 renal, -0.48% (active); with COLO 205 colon, 21.7%; in the assay on DU-145 prostate it was 68.2%.

On to `Cc1ccc(/C=C/c2nn3c(-c4ccco4)nnc3s2)cc1C`, for which the growth is 106% in the assay with NCI-H226 lung; 97.1% in the assay on NCI-H322M lung; 100% with HOP-62 NSCLC; 104% in the assay on NCI-H460 lung; 93.9% with HOP-92 NSCLC; 104% in the assay with NCI-H522 lung. Further, the growth in the assay on A549/ATCC NSCLC was 94%; with 786-0 renal it was 100%; in the assay on COLO 205 colon it was 126%; in the assay with DU-145 prostate, 103%.

Regarding `NS(=O)(=O)c1cccc(Nc2nc(SCC(=O)c3ccc([N+](=O)[O-])cc3)nc3ccccc23)c1`, the growth with NCI-H226 lung is -20.9% (active); in the assay with NCI-H322M lung, 82.7%; with HOP-62 NSCLC it was 71.9%; in the assay with NCI-H460 lung, 36.3%; in the assay on NCI-H522 lung, 19.3%; with A549/ATCC NSCLC, 70.6%. Further, the results for the growth in the assay with 786-0 renal, in the assay on COLO 205 colon and in the assay on DU-145 prostate were 44.6%, 83.1% and 42.8%, respectively.

Take `COc1ccc(NC(=O)c2sc3nc(-c4cnccn4)cc(-c4cccs4)c3c2N)cc1`: the growth was 35.5% in the assay on NCI-H226 lung; 82.3% in the assay with NCI-H322M lung; 84.4% with HOP-62 NSCLC; 55.3% in the assay on NCI-H460 lung; 78.2% with NCI-H522 lung; 72.5% with A549/ATCC NSCLC. In addition, the growth was 62.7% in the assay with 786-0 renal, 64.7% in the assay with COLO 205 colon and 88.9% in the assay with DU-145 prostate.

As for `Nc1cc(-c2c[nH]c3ccccc23)nc2cc(-c3c[nH]c4ccccc34)nn12`, the growth is 67.3% in the assay with NCI-H226 lung; 80.8% with NCI-H322M lung; 95.3% with HOP-62 NSCLC; 4.94% (active) in the assay with NCI-H460 lung; 43% with NCI-H522 lung; 58.3% with A549/ATCC NSCLC. Also, the growth in the assay on 786-0 renal was 46.8%; with COLO 205 colon it was 49.4%; in the assay with DU-145 prostate, 40.2%.

As for `N#Cc1c(-c2ccc(Cl)cc2)nc(SCc2ccc(F)cc2)nc1N1CCNCC1`, the growth is 101% in the assay on NCI-H226 lung; 76.7% in the assay on NCI-H322M lung; 80.8% in the assay on HOP-62 NSCLC; -70.2% (active) in the assay with NCI-H460 lung; 94.1% in the assay on NCI-H522 lung; 60.2% in the assay on A549/ATCC NSCLC. In addition, the growth in the assay on 786-0 renal was 62.5%; in the assay on COLO 205 colon, -27.2% (active); in the assay on DU-145 prostate, 61%.

With `COC(=O)C1CN(S(=O)(=O)/N=C2\NC(=O)NC2=C(Cl)Cl)C1`, the growth was 106% in the assay on NCI-H226 lung; 102% in the assay with NCI-H322M lung; 109% with HOP-62 NSCLC; 108% in the assay with NCI-H460 lung; 99.1% in the assay with NCI-H522 lung; 101% with A549/ATCC NSCLC. The growth was 104% with 786-0 renal, 124% with COLO 205 colon and 116% in the assay with DU-145 prostate.

In the case of `CC(C)(O)c1cncc(-c2ccc3ncnc(N4CCc5cc(F)c(Cl)cc54)c3c2)c1`, the growth was 23.7% with NCI-H226 lung; -0.361% (active) in the assay on NCI-H322M lung; 30.2% in the assay on HOP-62 NSCLC; 17.2% in the assay on NCI-H460 lung; 18.5% in the assay on NCI-H522 lung; 15.8% with A549/ATCC NSCLC. Also, the growth in the assay with 786-0 renal is 11.7%; with COLO 205 colon, 30.1%; with DU-145 prostate it was 14.4%.

Turning to `CN(C)S(=O)(=O)c1oc(-c2ccccc2)nc1C#N`, the growth in the assay on NCI-H226 lung was 98.2%; in the assay with NCI-H322M lung it was 99.6%; in the assay on HOP-62 NSCLC, 99.6%; with NCI-H460 lung it was 109%; in the assay with NCI-H522 lung, -64.7% (active); in the assay with A549/ATCC NSCLC, 105%. Also, the growth in the assay on 786-0 renal is 66.1%; in the assay on COLO 205 colon, 75.9%; in the assay with DU-145 prostate, 34.7%.

Regarding `O=C1NC(=C(Cl)Cl)/C(=N/S(=O)(=O)N2CCCCC2CC2(C(F)(F)F)N=N2)N1` (configuration not stated), the growth is 89.7% in the assay with NCI-H226 lung; 97.9% in the assay with NCI-H322M lung; 96% with HOP-62 NSCLC; 84.6% in the assay on NCI-H460 lung; -59.3% (active) in the assay with NCI-H522 lung; 111% in the assay on A549/ATCC NSCLC. For the same molecule, the values for the growth in the assay with 786-0 renal, with COLO 205 colon and in the assay on DU-145 prostate were -24.7% (active), -17.5% (active) and 74%, respectively.

The values above are taken from PubChem BioAssay (NCI).
